In PubChem BioAssay (EPA / NIEHS) one finds outcome and AC50 data, which are given here for 36 molecules.

Molecules are shown by their SMILES. Several values for one entry are separate records, joined by “and”; a condition that tells them apart may be missing. Equal entries are not always repeated. The source holds several records for some structures; these can differ, active in one and inactive in another. Activity calls are given as the source filed them. The calls were made as follows: active = hit-call score of the fitted dose curve at least 0.9, where 1 is the maximum; inactive = score below 0.9.

Read-out in this test: Alpha-fetoprotein (AFP) gene, AFP (gene 174)
As to the kind of experiment: LTEA_HepaRG_AFP: Life Technologies and Expression Analysis (LTEA) Assay for Alpha-fetoprotein (AFP) gene using HepaRG (AID 2283472).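 As to AC50: AFP transcript by TaqMan qRT-PCR normalized to ACTB GAPDH and POLR2A.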 Conditions: mRNA level, 48 h; actives raise or lower the signal. The procedure:
It is a marker of Undifferentiated hepatocyte.Data from the assay component LTEA_HepaRG_AFP was analyzed into 1 endpoint. This assay endpoint, LTEA_HepaRG_AFP, was analyzed with bidirectional fitting relative to DMSO as the negative control and baseline of activity. Using a type of inducible reporter, measures of mRNA induction for gain or loss-of-signal activity can be used to understand regulation of transcription factor activity. To generalize the intended target to other relatable targets, this assay endpoint is annotated to the background measurement intended target family, where the subfamily is assay control.
A total of 1060 chemcials from the ToxCast library were tested in eight-point concentration-response experiments. Cell culture and cytotoxicity assays were conducted at Thermo Fisher Scientific's Custom Services facility (Madison, WI). A single lot of human HepaRG cells (Thermo Fisher Scientific, Frederick, MD) was used for the cell culture experiments. 96-well format collagen type I coated plates of human HepaRG cells were prepared using established methods. Briefly, cryopreserved HepaRG cells were thawed, plated at a density of approximately 100,000 cells/well in HepaRG Thaw, Plate, and General Purpose media (HPRG770, Thermo Fisher Scientific), and incubated for 48 hours. 0.5% DMSO was selected as vehicle control to balance the requisite need of DMSO in HepaRG cultures to maintain differentiation (for example, baseline metabolism, proportions of hepatocytes vs. cholangiocytes), while enabling further hepatic receptor pathway activation (for example, PXR and CAR) in response to chemical exposure. 48 hours after plating, the culture medium was replaced with HepaRG Serum-Free Incudtion Media. Cells were exposed to each test chemical in duplicate and maintained in CO2 incubators for another 48 hours. Chemical plates were thawed to room temperature and 200x concentrations of treatment groups were prepared. 8-point conentration-reponse curves were made with the highest exposure at 100 uM, followed by half-log dilutions, all in 0.5% DMSO. Each test plate contained variouse controls, induction positive controls (1mM phenobarbital), cytotoxicity positive controls ([…] aflatoxin B1), vehicle controls (0.5% DMSO), and total lysis controls (0.5% DMSO). Cell morphology images were taken using an Essen IncuCyte FLR automated microscope, with six 96-well plates imaged in about 24 minutes. Images were captured and exported and JPEG files. Spent culture media was transfered to black-well plates for the LDH assay, and remaining media was sorted at -80 C for later use. Cells were treated with RLT buffer and frozen until shipped for gene expression analysis. Total RNA was isolated from the cell suspension in 75 uL of Buffer RLT (Qiagen, Germantown, MD 20874) by Quintiles/Expression Analysis (Durham, NC) using a custom isolation procedure. Total RNA from each plate well was transferred to a preamplification plate. Fluidigm's 96.96 Dynamic ArrayTM (Fluidigm, Amsterdam, the Netherlands) technology was used for gene expression analyses by quantitative reverse transcription polymerase chain reaction (qRT-PCR, performed by Quintiles/Expression Analysis, Durham, NC)89. Standard TaqManTM Assays (Applied Biosystems/ThermoFisher Scientific, Foster City, CA) were used to assess the expression of 93 genes selected based on their selectivity and sensitivity to important hepatic receptors known to be modulated by environmental chemicals; importance in human hepatocyte functionality; and hepatotoxicity. Three "housekeeping" endogenous control genes were also included and used for normalization: actin beta (ACTB), Glyceraldehyde 3 phosphate dehydrogenase (GAPDH) and RNA Polymerase II Subunit A (POLR2A). qRT-PCR was conducted according to the manufacturer's protocol.
For the molecule `CCN(CC)C(=O)SCc1ccc(Cl)cc1`, the molecule was called inactive.

`Oc1ccc(Cl)cc1Cc1ccccc1`: the AC50 (usually the concentration at which the activity in the assay is half-maximal) was 82.5 µM (active) and 90 µM (active); the result was inactive.

For the molecule `CC(C)(C)C(O)/C(=C\c1ccc(Cl)cc1Cl)n1cncn1` (stereo not given), the AC50 was 19.8 µM (active).

For `Oc1cc(Cl)ccc1Oc1ccc(Cl)cc1Cl`, the molecule was called inactive and the AC50 was 51 µM (active).

As to `Clc1ccccc1-c1nnc(-c2ccccc2Cl)nn1`, the call was inactive.

With `ClC1C(Cl)C(Cl)C(Cl)C(Cl)C1Cl` (stereo not given), the AC50 was 19.5 µM (active) and the call was inactive.

As to `CCC(C)Nc1c([N+](=O)[O-])cc(C(C)(C)C)cc1[N+](=O)[O-]` (stereo not given), the AC50 is 50 µM (active).

As for `CC(C)(C)C(O)C(Oc1ccc(Cl)cc1)n1cncn1` (stereo not given), the AC50 is 4.76 µM (active) and 9.92 µM (active) and 50 µM (active).

Consider `Cc1[nH]c(=O)n(C(C)(C)C)c(=O)c1Cl`, for which the outcome was inactive.

For `CC(C)N(C(=O)COc1nnc(C(F)(F)F)s1)c1ccc(F)cc1`, the AC50 is 37.6 µM (active).

As for `O=S(=O)(O)C(F)(F)C(F)(F)C(F)(F)C(F)(F)C(F)(F)C(F)(F)C(F)(F)C(F)(F)F`, the call was inactive; the AC50 is 77.9 µM (active) and 80.1 µM (active) and 75.8 µM (active).

In the case of `CCC(C)(C)C(=O)OC1=C(c2ccc(Cl)cc2Cl)C(=O)OC12CCCCC2`, the outcome was inactive.

In the case of `O=C(O)C(F)(F)C(F)(F)C(F)(F)C(F)(F)C(F)(F)C(F)(F)C(F)(F)F`, the outcome was inactive.

On to `C#CCN1C(=O)COc2cc(F)c(N3C(=O)C4=C(CCCC4)C3=O)cc21`, for which the AC50 was 40.4 µM (active).

Consider `O=C(O)CCCOc1ccc(Cl)cc1Cl`, for which the call was inactive.

For `O=S1OCC2C(CO1)C1(Cl)C(Cl)=C(Cl)C2(Cl)C1(Cl)Cl` (stereo not given), the AC50 is 50 µM (active).

Consider `O=C(Nc1ccccc1)Nc1cnns1`, for which the half-maximal activity concentration (AC50) is 76.2 µM (active).

On to `CNC(=O)/C=C(\C)OP(=O)(OC)OC`, for which the molecule was classed as inactive.

`CCCN(CCOc1c(Cl)cc(Cl)cc1Cl)C(=O)n1ccnc1`: the half-maximal activity concentration (AC50) is 22.5 µM (active).

As to `O=C(O)COc1ccc(Cl)cc1Cl`, the molecule was called inactive.

Consider `OCCOc1ccccc1`, for which the result was inactive.

Turning to `N#CN`, the molecule was classed as inactive.

Take `CCC(C)(NC(=O)c1cc(Cl)c(C)c(Cl)c1)C(=O)CCl` (stereo not given): the AC50 is 76 µM (active).

As for `CC(C)OC(=O)Nc1cccc(Cl)c1`, the result was inactive.

As for `O=[N+]([O-])/N=C1\NCCN1Cc1ccc(Cl)nc1`, the AC50 was 31.7 µM (active).

Take `CC1(C)C(C=C(Cl)Cl)C1C(=O)OC(C#N)c1ccc(F)c(Oc2ccccc2)c1` (stereo not given): the molecule was classed as inactive.

With `CNC(=O)CSP(=S)(OC)OC`, the molecule was classed as inactive.

For `C[C@H]1[C@H](c2ccc(Cl)cc2)SC(=O)N1C(=O)NC1CCCCC1`, the AC50 is 36.7 µM (active).

For the molecule `CNC(=O)Oc1cccc(N=CN(C)C)c1`, the molecule was classed as inactive.

As to `COP(=S)(OC)Oc1ccc(SC)c(C)c1`, the half-maximal activity concentration (AC50) was 10.3 µM (active).

Consider `O=C(NC(=O)c1c(F)cccc1F)Nc1ccc(OC(F)(F)C(F)OC(F)(F)F)c(Cl)c1` (stereo not given), for which the molecule was classed as inactive.

For `CCCN(CCC)c1c([N+](=O)[O-])cc(C(F)(F)F)cc1[N+](=O)[O-]`, the molecule was called inactive.

Regarding `O=C1c2ccccc2C(=O)N1SC(Cl)(Cl)Cl`, the call was inactive.

On to `CCOCN(C(=O)CCl)c1c(C)cccc1CC`, for which the concentration at half-maximal activity (AC50) is 93.3 µM (active).

Take `CCc1ccc(C(=O)NN(C(=O)c2cc(C)cc(C)c2)C(C)(C)C)cc1`: the AC50 was 50 µM (active).

On to `COP(=S)(OC)Oc1ccc([N+](=O)[O-])cc1`, for which the molecule was called inactive.
